# From PubChem BioAssay AID651610 (Broad Institute, 2012)
# Hit rate of the full screen: of about 360,000 compounds, about 3,900 (1.1%) were called active.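 How the source made its calls: active means mean replicate inhibition score of at least 50 and every replicate individually at or above 50; inconclusive means only one of the two criteria met; inactive means mean below 50 and not all replicates reaching 50.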 Many of the other results were omitted from the sample, so actives are more common in it than they were.
# Assay: inhibitors of HIV-1 Env-driven cell-cell fusion, primary screen, HeLa-JRFL effector, CEM21 target cells, luciferase (AID 651610);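 further: 0% = plate neutral controls and 100% = maraviroc near 300 nM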
# Settings: active compounds read high; at 16.7 µM unless noted
row,SMILES,inhibition
1,C[C@@H]1CCCCO[C@H](CN(C)Cc2ccccc2)[C@@H](C)CN([C@H](C)CO)C(=O)c2cc(NS(C)(=O)=O)ccc2O1,-1.64% (inactive)
2,Cc1nn(Cc2ccc(F)cc2)c(C)c1NC(=O)c1cccnc1Cl,0.276% [at 12.3 µM] (inactive)
3,CCC(=O)N[C@H]1CC[C@@H](CC(=O)NCc2cc(F)cc(F)c2)O[C@@H]1CO,-5.23% (inactive)
4,CCCCCCCCN1C(=O)[C@@H](CC(=O)NCc2ccccc2)C[C@@]2(C(=O)OC)C1=C[C@H](C(C)(C)C)O[C@@H]2C,64.7% [at 12.3 µM] (active)
5,CCN(C[C@H]1N[C@@](Cc2ccccc2)(C(=O)OC)[C@H]2C(=O)N(Cc3ccccc3)C(=O)[C@@H]12)C(=O)c1ccc(C)cc1,-47.2% [at 12.3 µM] (inactive)
6,COc1ccc(C(CNC(=O)COc2ccc([N+](=O)[O-])cc2)N2CCCCC2)cc1 (stereo not given),1.73% [at 12.3 µM] (inactive)
7,CC(C)C[C@@H](COCc1ccc(Cl)cc1)N1CCN(C(=O)c2ccc(Cl)cc2Cl)CCC1=O,-24.6% [at 12.3 µM] (inactive)
8,C[C@H]1CN([C@@H](C)CO)C(=O)c2cc(NC(=O)NC3CCCCC3)ccc2O[C@@H]1CN(C)S(=O)(=O)c1cccs1,7.17% (inactive)
9,C/C=C/c1ccccc1[C@@H]1[C@@H](C#N)N(c2nc(CC)cs2)[C@@H]1CO,-1.66% (inactive)
10,COC(=O)C1=C(C)N(Cc2ccccc2C(F)(F)F)C(=NCc2ccc(C(F)(F)F)cc2)NC1c1ccc(F)cc1 (stereo not given),5.73% [at 12.3 µM] (inactive)
11,C[C@@H]1CCCCO[C@@H](CN(C)S(=O)(=O)c2cn(C)cn2)[C@@H](C)CN([C@H](C)CO)C(=O)c2cc(NC(=O)c3ccncc3)ccc2O1,26.2% (inactive)
12,CCOC(=O)N1CCN(C(=O)c2nn(-c3ccc(C)cc3)c(=O)c3c2c2ccccc2n3C)CC1,-11% [at 12.3 µM] (inactive)
13,COc1ccccc1C(=O)NC(CCSC)C(=O)N1CCN(C/C=C/c2ccccc2)CC1 (stereo not given),75.2% [at 12.3 µM] (active)
14,CCCCNc1cccc2c1S(=O)(=O)N[C@@H](C)CO2,-0.896% [at 12.3 µM] (inactive)
15,C[C@H](CO)N1C[C@H](C)[C@@H](CN(C)S(=O)(=O)c2ccccc2)Oc2ccc(NC(=O)Nc3ccc(F)cc3)cc2CC1=O,-10.6% (inactive)
16,Cc1ccc(-c2csc(NC(=O)C3=COCCO3)n2)cc1C,55.4% [at 12.3 µM] (active)
17,O=C(COC(=O)COc1cc(Cl)c(Cl)cc1Cl)NC1CC1,1.57% [at 12.3 µM] (inactive)
18,COc1cccc(S(=O)(=O)Nc2ccc3c(c2)C(=O)N(C)C[C@@H](OC)[C@@H](C)CN[C@@H](C)CO3)c1,3.22% (inactive)
19,CNC(=O)C1CN(C(=O)c2cccc(S(=O)(=O)N3CCc4ccccc43)c2)c2ccccc2O1 (stereo not given),60.2% [at 12.3 µM] (active)
20,C[C@H](CO)N1C[C@H](C)[C@H](CN(C)C(=O)NC2CCCCC2)Oc2ccc(NC(=O)c3ccncc3)cc2CC1=O,-6.85% (inactive)
21,O=C(Nc1cccn(Cc2c(Cl)cccc2Cl)c1=O)c1ccc(Cl)cc1,76.4% [at 12.3 µM] (active)
22,O=C(CN(c1cc(C(F)(F)F)ccc1Cl)S(=O)(=O)c1ccccc1)NCc1cccnc1,85.1% [at 12.3 µM] (active)
23,O=C(C[C@H]1CC[C@H]2[C@@H](COC[C@@H](O)CN2Cc2nccs2)O1)NCc1ccccc1Cl,6.96% (inactive)
24,O=C(NCC(F)(F)F)[C@H]1[C@H](CO)[C@H]2Cn3c(ccc(-c4ccncc4)c3=O)[C@H]2N1Cc1ccncc1,-9.96% (inactive)
25,CCN(C[C@H]1N[C@@](CC)(C(=O)OC)[C@H]2C(=O)N(Cc3ccccc3)C(=O)[C@@H]12)S(=O)(=O)c1ccc(C(F)(F)F)cc1,99.4% [at 12.3 µM] (active)

row,SMILES,inhibition
1,Nc1nc2n(n1)C(c1ccco1)CC(c1ccc(Cl)c(Cl)c1)N2 (stereo not given),-24.3% [at 12.3 µM] (inactive)
2,FC(F)(F)c1ccc(-n2cn[nH]c2=S)cc1,2.89% [at 12.3 µM] (inactive)
3,CSc1ccc(Oc2cccc3c2S(=O)(=O)N([C@H](C)c2ccccc2)C[C@@H](COCc2ccccc2)O3)cc1C,10.8% [at 12.3 µM] (inactive)
4,C[C@H](CO)N1C[C@H](C)[C@@H](CN(C)S(=O)(=O)c2ccc(F)cc2)Oc2c(NC(=O)Nc3ccccc3)cccc2C1=O,-4.04% [at 12.3 µM] (inactive)
5,COCCCNC(=O)C[C@H]1C[C@@]2(C(=O)OC)C(=C[C@H](C(C)(C)C)O[C@@H]2C)N(Cc2ccc3c(c2)OCO3)C1=O,-14% [at 12.3 µM] (inactive)
6,CNC(=O)C[C@@H]1CC[C@H]2[C@H](COc3ccc(NC(=O)C4CC4)cc3C(=O)N2C)O1,12% (inactive)
7,Cn1c(=O)c2c(nc(NCCc3ccccc3)n2Cc2ccccc2)n(C)c1=O,86.6% [at 12.3 µM] (active)
8,COc1ccc(S(=O)(=O)N(C)C[C@@H]2OCCCC[C@H](C)Oc3ccc(NC(=O)NC4CCCCC4)cc3C(=O)N([C@H](C)CO)C[C@H]2C)cc1,20.2% (inactive)
9,Cc1cc(C)cc(OCC(=O)Nc2ccc(S(=O)(=O)Nc3ccccn3)cc2)c1,19.9% [at 12.3 µM] (inactive)
10,CCCCCCCCN1C(=O)[C@@H](CC(=O)NCc2ccc(C)o2)C[C@@]2(C(=O)OC)C1=C[C@H](C(C)(C)C)O[C@@H]2C,38% [at 12.3 µM] (inactive)
11,COc1ccc(NC(=O)Nc2ccc3c(c2)C(=O)N([C@@H](C)CO)C[C@H](C)[C@@H](CN(C)S(=O)(=O)c2ccc(Cl)cc2)O3)cc1,7.85% (inactive)
12,CC(C)CC(COCc1ccc(Cl)cc1)N1CCN(C(=O)c2ccc(C(F)(F)F)cc2)CCC1=O (stereo not given),65.7% [at 12.3 µM] (active)
13,CO[C@H]1CN(C)C(=O)c2ccc(NC(C)=O)cc2OC[C@@H](C)N(C(=O)c2ccccn2)C[C@@H]1C,4.28% (inactive)
14,CCCCOCCCNC(=O)C[C@@H]1C[C@@]2(C(=O)OCC)CCCC=C2N(CCC2=CCCCC2)C1=O,34.4% [at 12.3 µM] (inactive)
15,CCOC(=O)C1=C(CN2CCc3ccccc32)NC(=O)NC1c1ccc(Cl)cc1 (stereo not given),58% [at 12.3 µM] (active)
16,CC(C)NC(=O)N(C)C[C@@H]1OCCCC[C@@H](C)Oc2ccc(NC(=O)NC3CCCCC3)cc2C(=O)N([C@@H](C)CO)C[C@@H]1C,-9.6% (inactive)
17,COc1ccc(C(C)(C)C)cc1NC(=O)CN(C)C1=NS(=O)(=O)c2ccccc21,64.3% [at 12.3 µM] (active)
18,CCOC(=O)C1CCN(C(=O)COC(=O)C2CCN(S(=O)(=O)c3ccc4c(c3)OCCO4)CC2)CC1,29.3% [at 12.3 µM] (inactive)
19,COc1ccc(C#Cc2cnc3c(c2)C(=O)N([C@H](C)CO)C[C@@H](C)[C@@H](CN(C)C(=O)CN(C)C)O3)cc1,-3.11% (inactive)
20,CCOC(=O)C1=C(CN2CCc3ccccc32)NC(=O)NC1c1cc(C)ccc1C (stereo not given),-13.6% [at 12.3 µM] (inactive)
21,COCC(=O)N(C)C[C@H]1Oc2ncc(-c3ccc(C)cc3)cc2C(=O)N([C@@H](C)CO)C[C@@H]1C,-0.608% (inactive)
22,CN(C)C(=O)C[C@@H]1CC[C@H](NC(=O)NC2CCCC2)[C@H](CO)O1,2.96% (inactive)
23,CN(C)C(=O)c1cccc(-c2cnc3c(NC=O)cc(-c4ccc(C(=O)N5CCOCC5)cc4)cn23)c1,-15.1% [at 12.3 µM] (inactive)
24,CN(C)CC(=O)N[C@H]1CC[C@H](CCNC(=O)C2CCCCC2)O[C@H]1CO,-245% (inactive)
25,O=C(CN1C(=O)c2ccccc2S1(=O)=O)N1CCc2ccccc21,63.8% [at 12.3 µM] (active)

row,SMILES,inhibition
1,C[C@@H]1CN([C@H](C)CO)C(=O)c2cccc(NC(=O)Nc3cccc4ccccc34)c2O[C@@H]1CN(C)C(=O)Nc1cccc2ccccc12,-85% (inactive)
2,CNC[C@H]1Oc2ncc(-c3ccccc3F)cc2C(=O)N([C@H](C)CO)C[C@H]1C,10.5% (inactive)
3,Cc1noc(C)c1S(=O)(=O)Nc1ccc2c(c1)C(=O)N([C@H](C)CO)C[C@@H](C)[C@@H](CN(C)S(=O)(=O)c1ccc(Cl)cc1)O2,-6.25% (inactive)
4,Cc1noc(C)c1NC(=O)N(C)C[C@@H]1OCCCC[C@H](C)Oc2ccc(NC(=O)c3ccccc3)cc2C(=O)N([C@@H](C)CO)C[C@@H]1C,18.4% (inactive)
5,CCn1c(SCc2cc(=O)n3ccsc3n2)nc2ccccc21,9.35% [at 12.3 µM] (inactive)
6,C[C@H](O)C#Cc1ccc2c(c1)O[C@@H](CN(C)CC1CCCC1)[C@H](C)CN([C@@H](C)CO)S2(=O)=O,-37.3% (inactive)
7,C[C@H](CO)N1C[C@H](C)[C@@H](CN(C)C(=O)Nc2ccc3c(c2)OCO3)Oc2ccc(NS(=O)(=O)c3ccc(Cl)cc3)cc2CC1=O,-30.5% (inactive)
8,CN(Cc1ccc(F)cc1)C(=O)CN1C(=O)c2ccccc2S1(=O)=O,-26% [at 12.3 µM] (inactive)
9,COc1ccc(C(=O)Nc2cc(S(=O)(=O)N3CCCC3)ccc2Cl)cc1,-8.82% [at 12.3 µM] (inactive)
10,CCCCOCCCNC(=O)C[C@@H]1C[C@@]2(C(=O)OC)CCCCC=C2N(CCC2=CCCCC2)C1=O,63.6% [at 12.3 µM] (active)
11,CCNC(=O)c1cc2c(c(-c3cccc(C4=CCCC4)c3)n1)[C@H](CCO)N([S@@](=O)C(C)(C)C)C2,-0.132% (inactive)
12,COc1ccc(C(CNC(=O)c2cccc(NS(=O)(=O)c3ccc(C)c(F)c3)c2)N2CCCC2)cc1 (stereo not given),-23.5% [at 12.3 µM] (inactive)
13,O=C(COc1ccccc1[N+](=O)[O-])N/N=C/c1ccc[nH]1,-18.2% [at 12.3 µM] (inactive)
14,O=C(c1ccc(C(F)(F)F)cc1)N1CCC(=O)N([C@H](COCc2ccccc2)Cc2ccccc2)CC1,-5.07% [at 12.3 µM] (inactive)
15,CN(C(=O)CN1C(=O)/C(=C/c2ccc(Cl)cc2)SC1=S)C1CCS(=O)(=O)C1 (stereo not given),55.1% [at 12.3 µM] (active)
16,CO[C@@H]1CN(C)C(=O)c2ccc(NC(=O)c3ccc(F)cc3)cc2OC[C@H](C)N(C)C[C@H]1C,9.99% (inactive)
17,Cc1ccc(C(c2nnnn2CS(=O)(=O)c2ccc(C)cc2)N2CCC(C)CC2)cc1 (stereo not given),53.3% [at 12.3 µM] (inactive)
18,CCN1C[C@@H]2[C@@H]3C(=O)N(Cc4ccccc4)C(=O)[C@@H]3[C@](C)(C1=O)N2C(=O)c1ccc(C(C)(C)C)cc1,-9.05% [at 12.3 µM] (inactive)
19,COc1ccccc1CNC(=O)CCCN1C(=O)NC2(CCCC2)C1=O,2.68% [at 12.3 µM] (inactive)
20,CCC(C)N1C(=S)SC(C)(C)C1N(O)C(=O)NC1CCCCC1 (stereo not given),16.9% [at 12.3 µM] (inactive)
21,C[C@H](CO)N1C[C@H](C)[C@H](CN(C)C)Oc2cc(C#CC3CC3)ccc2S1(=O)=O,-1.04% (inactive)
22,CCOC(=O)[C@]12CCCC=C1N(CCC1=CCCCC1)C(=O)[C@H](CC(=O)NCCCOC)C2,20% [at 12.3 µM] (inactive)
23,C[C@H](CO)N1C[C@H](C)[C@@H](CN(C)C(=O)Nc2ccc3c(c2)OCO3)OCCCC[C@H](C)Oc2ccc(NC(=O)Nc3ccc4c(c3)OCO4)cc2C1=O,-2.35% (inactive)
24,COc1cncc(-c2cnc3sc(NCCc4ccccn4)nn23)c1,61.5% [at 12.3 µM] (active)
25,CSCCC(NS(=O)(=O)c1ccc2c(c1)oc(=O)n2C)C(=O)NCc1ccccc1 (stereo not given),-4.2% [at 12.3 µM] (inactive)
